A3G deaminase – APOBEC3G DNA deaminase inhibitors, primary screen, biochemical, fluorescence, single-stranded DNA substrate, uHTS; 330,000 tested, 0.28% active; recombinant A3G, ssDNA deamination FAM/TAMRA fluorescence; DNA dC->dU-editing enzyme APOBEC-3G (Homo sapiens), Q9HC16; inhibition, % at 20 µM;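 active = inhibition of at least 40% at 20 µM, with no more than 30% in the related APOBEC3A deaminase screen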;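 note: plate controls were DMSO wells with A3G for no effect and wells lacking A3G enzyme for full effect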
Target sequence (Q9HC16 whole entry, looked up): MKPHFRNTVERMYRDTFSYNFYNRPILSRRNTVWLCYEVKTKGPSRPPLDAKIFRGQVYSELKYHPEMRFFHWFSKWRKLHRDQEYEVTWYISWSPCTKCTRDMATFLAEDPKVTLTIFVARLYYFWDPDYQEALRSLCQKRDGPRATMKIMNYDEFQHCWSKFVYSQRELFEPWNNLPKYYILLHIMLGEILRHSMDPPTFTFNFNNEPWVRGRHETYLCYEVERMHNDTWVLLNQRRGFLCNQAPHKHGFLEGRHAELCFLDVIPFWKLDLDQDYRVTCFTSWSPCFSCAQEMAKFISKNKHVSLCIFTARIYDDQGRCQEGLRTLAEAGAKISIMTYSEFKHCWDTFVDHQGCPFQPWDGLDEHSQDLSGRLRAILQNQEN
GC-A act – GC-A stimulated cGMP production enhancers – HEK293 GC-A cells, cGMP TR-FRET, EC30 ANP, primary screen; Atrial natriuretic peptide receptor 1 (Homo sapiens), P16066; 0% at EC30 ANP, 100% saturating ANP; activation, % at 10 µM; 370,000 tested, 0.14% active; AID 1671463, 2021; in the data active = activation above about 40%
FAS-TE inh – FAS thioesterase domain inhibitors, primary screen, biochemical, fluorescence intensity, uHTS | Fatty acid synthase (Homo sapiens), P49327 | 360,000 tested, 0.67% active | recombinant FAS-TE, OMFH fluorogenic substrate, fluorescence endpoint | inhibition, % at 15 µM | AID 602261, 2012;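 active = compounds whose normalised, plate-corrected inhibition of enzyme fluorescence in the single-dose primary screen is 50% or more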;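 note: 0% = DMSO with enzyme and 100% = substrate without enzyme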
NPR2 activator – human GC-B receptor activators, primary screen, HEK293 GC-B cells, cGMP TR-FRET, EC30 CNP | 0% at EC30 CNP, 100% saturating CNP | 370,000 tested, 0.11% active | activation, % at 10 µM | AID 1920062, 2024;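 active = activation at 10 µM reaching about 35% in either raw or pattern-adjusted values, limit read from the data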
A3A deaminase – APOBEC3A ssDNA deaminase inhibitors, primary screen, selectivity assay for APOBEC3G inhibitor project, biochemical, FAM/TAMRA oligo cleavage fluorescence. DNA dC->dU-editing enzyme APOBEC-3A (Homo sapiens), P31941. recombinant A3A, FAM/TAMRA ssDNA deamination fluorescence. inhibition, % at 20 µM. 330,000 tested, 0.41% active. AID 493011, 2011;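 active = at least 40% inhibition at 20 µM here, with at most 30% in a related deaminase screen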;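 note: plate controls were A3A with DMSO for no effect and wells lacking A3A enzyme for full effect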
Target sequence (P31941 whole entry, looked up): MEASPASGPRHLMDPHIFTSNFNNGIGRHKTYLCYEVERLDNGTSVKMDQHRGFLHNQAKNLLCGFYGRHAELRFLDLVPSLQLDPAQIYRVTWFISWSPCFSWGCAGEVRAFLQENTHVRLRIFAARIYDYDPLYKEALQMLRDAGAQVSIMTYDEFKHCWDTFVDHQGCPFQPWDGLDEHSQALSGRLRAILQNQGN
FAS-TE conf – FAS thioesterase domain inhibitors, confirmation, biochemical, fluorescence intensity, single concentration; shares compounds with FAS-TE inh; recombinant FAS-TE, OMFH fluorogenic substrate; inhibition, % at 15 µM; 2,300 tested, 45% active; AID 624325, 2012;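 active = compounds inhibiting the enzyme by at least 50% at 15 µM in any one of the replicates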;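 note: 0% = enzyme with DMSO only and 100% = wells lacking enzyme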
The depositor's hits bear a star; x = no result given. Compounds with a hit are over-represented: about 1.4% of the library has one in this group of screens.

SMILES	A3G deaminase	GC-A act	FAS-TE inh	NPR2 activator	A3A deaminase	FAS-TE conf
O=C(CNc1ccccc1)N/N=C/c1cc([N+](=O)[O-])ccc1N1CCCC1	-3	0	52*	0	-2	29
CC(C)c1ccc(NC(=O)c2cc([N+](=O)[O-])ccc2N2CCOCC2)cc1	27	-1	74*	-4	35	24
Cc1cc(-c2n[nH]c(=S)n2Cc2ccco2)nn1C	24	6	-8	0	-8	x
CCOC(=O)c1cc2c(=Cc3ccc(N(C)C)cc3)c3ccccc3n2[n+]1C	x	-16	62*	-19	x	61*
Cc1ccc(S(=O)(=O)/N=C(\Sc2ccccc2)c2ccccc2)cc1	-9	6	63*	3	2	51*
CCOC(=O)C1=CC[C@H]2c3c(c4ccccc4n3C)C(=O)C1N2C(=O)OC(C)(C)C	-1	2	63*	-2	0	46*
O=C(COC(=O)c1cc([N+](=O)[O-])ccc1N1CCOCC1)NCc1ccc(F)cc1	-8	-2	88*	2	-3	81*
O=C(Nc1ccc(Cl)cc1)C(Cl)C(=O)c1ccccc1 (stereo not drawn)	-8	18	77*	13	-5	87*
Cc1ccc(S(=O)(=O)Nc2cccc(-c3ccc(N4CCCCCC4)nn3)c2)c(C)c1	-6	-5	59*	-4	-5	60*
COc1cc(Cl)c(S(=O)(=O)N2CCCC2)cc1Cl	-13	1	0	-2	-4	x
C[C@@H]1CN([C@H](C)CO)C(=O)c2cc(NC(=O)Nc3ccc(C(F)(F)F)cc3)ccc2O[C@H]1CN(C)Cc1ccc(Cl)c(Cl)c1	-4	3	13	-2	1	x
O=C(OCC#CCSc1nnc(-c2cccc3ccccc23)o1)c1ccc(SC(F)(F)F)cc1	x	-1	x	1	x	x
COc1ccc(NC(=O)COC(=O)c2cc([N+](=O)[O-])ccc2N2CCOCC2)cc1	1	-1	80*	2	5	60*
O=C(CC(C(=O)O)c1ccc(Cl)cc1)c1ccc(Cl)c(Cl)c1 (stereo not drawn)	-5	-1	80*	3	-2	81*
O=C1[C@H]2[C@@H](c3ccc(C(F)(F)F)cc3)N[C@]3(CCCN(Cc4ccccc4)C3=O)[C@H]2C(=O)N1Cc1ccccc1	x	5	30	4	x	x
O=C1[C@H]2[C@@H](c3ccc(C(F)(F)F)cc3)N[C@]3(CCCN(Cc4ccc(C(F)(F)F)cc4)C3=O)[C@H]2C(=O)N1Cc1ccccc1	x	-3	55*	-5	x	16
C[C@H]1[C@@H](OC(=O)N2CCOCC2)CC[C@@]23CCCN2C(=O)CCC[C@@H]13	x	2	x	0	x	x
Cc1cccc(NC(=O)CSCC(=O)Nc2cc(C(F)(F)F)ccc2N2CCOCC2)c1	x	-20	16	-12	x	x
Cc1ccccc1N(CC(=O)NCc1ccc2c(c1)OCO2)C(=O)CCC(=O)Nc1ccccn1	-6	2	-4	-6	-3	x
Cn1c(SCC(=O)Nc2ncc(C(F)(F)F)cc2Cl)nnc1-c1ccc(Cl)cc1	-12	-5	81*	-5	-7	90*
Cc1ccc(NC(=O)N(Cc2ccc3c(c2)OCO3)Cc2cc3cc4c(cc3[nH]c2=O)OCCO4)cc1	-9	7	75*	7	-4	26
CCc1nc2c(OCc3ccc(C(F)(F)F)cc3)cccn2c1N(C=O)Cc1ccc(OC)cc1	x	-3	57*	6	x	52*
COc1ccccc1NS(=O)(=O)c1cc(NC(=O)c2ccccc2C)ccc1N1CCOCC1	x	-3	53*	-1	x	15
CCc1ccc2[nH]cc(S(=O)(=O)c3ccc(C)c(C)c3)c(=O)c2c1	-5	-2	0	-6	-1	x
COC(=O)C1CN(Cc2ccc(F)cc2)CCS(=O)(=O)N1Cc1ccc(OC)cc1 (stereo not drawn)	x	-4	x	-10	x	x
SMILES	A3G deaminase	GC-A act	FAS-TE inh	NPR2 activator	A3A deaminase	FAS-TE conf
O=C(Nc1ccccc1)Nc1cc(Cl)cc(Cl)c1	-2	2	24	4	-3	x
CC1CCCN(c2cccc3c2S(=O)(=O)N([C@H](C)c2ccccc2)C[C@@H](COCc2ccccc2)O3)C1 (stereo partly drawn)	x	0	x	4	x	x
Cc1cc(NC(=O)COc2cc(F)cc(F)c2)n(-c2ccccc2)n1	x	1	x	4	x	x
O=C(NCCN1CCC(Cc2ccccc2)CC1)C1CCCN(S(=O)(=O)c2ccccc2[N+](=O)[O-])C1 (stereo not drawn)	x	-2	x	-5	x	x
C[C@@H](CO)N(Cc1cn(Cc2ccccc2)nn1)S(=O)(=O)c1ccc(F)cc1Br	x	2	x	3	x	x
CC(C)NC(=O)C1CCN(c2cncnc2)CC1	x	5	x	3	x	x
CCCCCN(C(=O)COC(=O)CSc1ccc([N+](=O)[O-])cc1)c1c(N)n(CCCC)c(=O)[nH]c1=O	-5	2	58*	1	3	22
CN(Cc1ccccc1)C(=O)c1ccc(NC(=O)Cc2ccc(NC(=O)C3CCN(S(=O)(=O)c4cccc([N+](=O)[O-])c4)CC3)cc2)cc1	x	2	68*	4	x	19
CN(C)S(=O)(=O)c1cccc(NC(=O)c2cc([N+](=O)[O-])ccc2N2CCCCC2)c1	-5	-1	59*	2	-3	55*
Cc1ccc(-n2c(SCC(=O)N/N=C/c3c(C)nn(-c4ccccc4)c3C)nc3ccccc3c2=O)cc1	-12	-3	-1	2	1	x
Cc1ccc(N2C(=O)C3CC(c4ccccc4)=C4C5C=CC(C6C(=O)N(c7ccc(C)cc7C)C(=O)C56)C4C3C2=O)c(C)c1 (stereo not drawn)	1	x	100*	x	3	44*
O=c1c2sc3nc(N4CCOCC4)c4c(c3c2nnn1Cc1ccccc1)CCCC4	-2	39	23	31	-1	x
COC(=O)c1ccc(COc2cc([N+](=O)[O-])cc3cccnc23)o1	-7	3	55*	5	2	57*
